Experimental data from PubChem BioAssay AID488896 (Broad Institute, 2010).
The whole screen tested about 320,000 compounds, of which about 3,100 (0.97%) were called active.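 The calls were made as follows: active = mean replicate inhibition of at least 70% and a set share of replicates each scoring 70 or more; inconclusive = meets just one of the two criteria; inactive = fails both criteria.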 Shown is part of a subset that was picked to be rich in actives.

target: Scavenger receptor class B member 1 (Mus musculus) (UniProt Q61009); experiment: inhibitors of SR-BI mediated HDL lipid uptake, primary screen, ldlA[mSR-BI] cells, fluorescence, single point (AID 488896); conditions: ldlA[mSR-BI] CHO cells, DiI-HDL uptake fluorescence, 3 h; at 12.5 µM; active compounds read high;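 also: 0% = median of neutral control wells and 100% = median of positive control wells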
Sequence (Q61009 whole entry, looked up): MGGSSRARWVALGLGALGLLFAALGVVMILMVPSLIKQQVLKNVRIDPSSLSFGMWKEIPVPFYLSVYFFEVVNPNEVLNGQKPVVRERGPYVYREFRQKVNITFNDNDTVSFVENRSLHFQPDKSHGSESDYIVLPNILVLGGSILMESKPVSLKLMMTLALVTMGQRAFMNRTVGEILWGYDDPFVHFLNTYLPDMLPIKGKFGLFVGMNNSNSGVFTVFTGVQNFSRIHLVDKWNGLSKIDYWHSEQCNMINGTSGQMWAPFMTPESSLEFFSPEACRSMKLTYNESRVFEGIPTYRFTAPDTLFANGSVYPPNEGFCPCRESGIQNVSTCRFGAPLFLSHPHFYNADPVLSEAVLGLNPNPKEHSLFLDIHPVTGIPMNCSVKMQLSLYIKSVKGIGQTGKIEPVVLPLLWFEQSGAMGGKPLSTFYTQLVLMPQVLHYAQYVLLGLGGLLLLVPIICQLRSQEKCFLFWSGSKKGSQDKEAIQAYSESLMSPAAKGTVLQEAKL

SMILES | inhibition
CCC(C)(O)C(=O)OC1C(=O)OC2CC3C(C)=CC(=O)C(O)C3(C)C3C4(O)OCC23C1C(C)C4O (stereo not given) | -10.3% (inactive)
O=C(c1ccccc1)C(O)(CN1CCCCC1)c1ccccc1 (stereo not given) | -5.67% (inactive)
CN(C)CC1Oc2ccccc2OC1(O)c1ccccc1 (stereo not given) | 1.39% (inactive)
CC12CCC(O)CC1CCC1C2CCC2(C)C(C(=O)CC(O)C(F)(F)F)CCC12 (stereo not given) | 13.2% (inactive)
CC(=O)OC1C2(CC3N4C(=O)C5(CO)SSC4(CC31O)C(=O)N5C)OC(C)C(C)(C)C2=O (stereo not given) | 106% (active)
CCOP(=O)(OCC)C(NC(=O)c1ccc(OC)cc1)C(Cl)(Cl)Cl (stereo not given) | 6.36% (inactive)
CC(=O)c1ccc(OC(NC(=O)Cc2ccccc2)C(Cl)(Cl)Cl)cc1 (stereo not given) | 92.8% (active)
COC1C(O)C(C)OC(OC2CCC3(C=O)C(CCC4C3CCC3(C)C(C5=CC(=O)OC5)CCC43O)C2)C1O (stereo not given) | 0.038% (inactive)
CC(=O)Cc1ccc(OC(C)C)cc1 | -1.27% (inactive)
CC1=CC(=Cc2sc3ccccc3[n+]2C)C=C(C)O1 | -1% (inactive)
